The record followed here is ChEMBL document CHEMBL3433997, “St. Jude Leishmania screening dataset” (2016).

Type in all cases: functional
In assay [1] the target is Solute carrier family 2, facilitated glucose transporter member 1 (Homo sapiens) (UniProt P11166). Kind of assay: ST_JUDE_LEISH: Cytotoxicity at 2uM final concentration against transgenic Leishmania Mexicana promastigotes LmGLUT1 that are glucose transport deficient and complemented with the human glucose transporter GLUT1. Activity is measured by DNA content using SYBR green in vitro.

Assay [2] concerns the target Hexose transporter 1 (Plasmodium falciparum) (UniProt O97467). The assay can be described thus: ST_JUDE_LEISH: Cytotoxicity at 2uM final concentration against transgenic Leishmania Mexicana promastigotes LmPfHT that are glucose transport deficient and complemented with the Plasmodium falciparum hexose transporter. Activity is measured by DNA content using SYBR green in vitro.

Assay [3] addresses Glucose transporter (Leishmania mexicana) (UniProt O61059). The assay can be described thus: ST_JUDE_LEISH: Cytotoxicity at 2uM final concentration against transgenic Leishmania Mexicana promastigotes LmGT2 that are glucose transport deficient and complemented with the L. Mexicana glucose transporter 2. Activity is measured by DNA content using SYBR green in vitro.

Where “and” joins values, the source holds several entries; their conditions need not be identical. Equal values may be shown once.

Solute carrier family 2, facilitated glucose transporter member 1 (Homo sapiens), sequence (P11166 whole entry): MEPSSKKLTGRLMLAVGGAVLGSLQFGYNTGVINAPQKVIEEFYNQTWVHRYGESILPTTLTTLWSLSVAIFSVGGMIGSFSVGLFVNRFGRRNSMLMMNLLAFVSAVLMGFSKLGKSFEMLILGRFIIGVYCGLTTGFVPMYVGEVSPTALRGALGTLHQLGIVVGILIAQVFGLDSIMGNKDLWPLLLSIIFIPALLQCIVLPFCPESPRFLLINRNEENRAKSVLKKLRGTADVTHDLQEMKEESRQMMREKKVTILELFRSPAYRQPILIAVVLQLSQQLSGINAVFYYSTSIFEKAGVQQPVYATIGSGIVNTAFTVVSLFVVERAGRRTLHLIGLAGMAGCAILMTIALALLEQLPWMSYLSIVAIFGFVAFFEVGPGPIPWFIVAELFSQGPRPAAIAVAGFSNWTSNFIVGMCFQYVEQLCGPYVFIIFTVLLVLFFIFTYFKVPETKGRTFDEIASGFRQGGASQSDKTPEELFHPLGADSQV

Take `Cc1cccc2nc(-c3ccc(-c4cccc(NC(=O)Nc5ccc(F)c(F)c5F)c4)cc3)[nH]c12`: the inhibition (usually the relative decrease from the control value, in per cent) is 2.29% in assay [1], 3.05% in assay [2] and 0.59% in assay [3].
On to `COc1ccc(CN2CCCN(Cc3cccc(C(=O)Nc4ccc(C(C)(C)C)cc4)c3)CC2)cc1`, for which the inhibition in assay [1] turned out to be 7.71%; in assay [2], 5.46%; in assay [3], 3.17%.
The corresponding values for `COCCNCc1cccc(-c2ccc3c(Nc4cc(O)c(Cl)cc4F)ccnc3c2)c1` are 2.97%, 3.2% and 2.93%.
The like results for `COc1ccc2nccc([C@@H](O)CN3CCC(NCCOc4cccc(C(F)(F)F)c4)CC3)c2c1` were, in that order, 9.63%, 12.5% and 0.73%.
The like results for `CCCCN(CCCC)CCCN(CCCN(CCCC)CCCC)c1cc(C)nc(Nc2ccc3cc(Br)ccc3c2)n1` were, in that order, 12%, 10.1% and 6.68%.
For `Cc1cc(N(C)CCCN(C)C)nc(Nc2ccc(Br)cc2)n1`, the inhibition in assay [1] is 0.19%; in assay [2], 2.58%; in assay [3] it was 2.6%.
As to `CCCNCc1ccc(-c2ccc(CN(CCOC)C(=O)c3ccc([N+](=O)[O-])c(C)c3)cc2)nc1`, the inhibition amounted to 3.77% in assay [1], 1.8% in assay [2] and 1.19% in assay [3].
The corresponding values for `CCc1cn2c3c(cc(C(=O)N[C@@H](Cc4ccccc4)[C@H](O)CNC4CCC4)cc13)N(C)S(=O)(=O)CC2` are 2.42%, 5.19% and 1.83%.
As for `CCOC(=O)c1ccc(NC(=O)N[C@@H](Cc2ccc(O)cc2)C(=O)NC2CCN(Cc3ccc4c(c3)OCO4)CC2)cc1`, the inhibition in assay [1] worked out at 0.57%; in assay [2], 2.47%; in assay [3] it was 0.58%.
In the case of `O=C(Nc1ccc2ccccc2c1)c1ccc(CN2CCC(Cc3ccccc3)CC2)cc1`, the inhibition in assay [1] was -2.67%; in assay [2], -3.63%; in assay [3] it was 7.65%.
Take `COc1ccc2ccccc2c1C=NN=c1cc(C)[nH]c2cc(C(F)(F)F)ccc12`: the inhibition was determined as 10.2% in assay [1], 8.24% in assay [2] and 6.68% in assay [3].
On to `CCNc1cc(CC)nc(Nc2ccc(C)cc2)n1`, for which the inhibition in assay [1] stood at 33.4%; in assay [2] it was 28.9%; in assay [3] it was 17.9%.
For `Cc1[nH]c(C)c(-c2ccc(Oc3ccc(OC(F)(F)F)cc3)cc2)c(=O)c1Br`, the inhibition was -1.24% and 1.98% in assay [1]; -1.18% and 1.4% in assay [2]; -2.31% and 2.01% in assay [3].
In the case of `COCCNCc1ccc(-c2ccc3c(Nc4ccc(F)cc4Cl)ccnc3c2)o1`, the figures for the inhibition in assay [1], in assay [2] and in assay [3] were 4.1%, 4.05% and 5.59%, respectively.
On to `O=C(COc1cccc([N+](=O)[O-])c1)Nc1ccc(-c2nc3ccccc3[nH]2)cc1`, for which the inhibition in assay [1] was 1.62%; in assay [2], 2.12%; in assay [3], -1.82%.
Consider `CC(C)COc1ccc(Cl)cc1Cc1ccc(-c2nc3ccc(F)c(F)c3[nH]2)o1`, for which the inhibition in assay [1] is 0.98%; in assay [2], -1.63%; in assay [3] it was 0.57%.
With `CCCC(C)n1ccc2c3c(N)nc(N)nc3ccc21` (stereo not given), the values for the inhibition in assay [1], in assay [2] and in assay [3] were 47.3%, 56.9% and 29.7%, respectively.
Regarding `CN1CCN(c2ccc(CNc3ccc4ncc(-c5cccc(OC(F)(F)F)c5)n4n3)cc2)CC1`, the results for the inhibition in assay [1], in assay [2] and in assay [3] were -2.82%, -3.7% and -2.5%, respectively.
On to `O=C(NCCCCN1CCC(c2ccc3c(c2OCc2ccncc2)CCCC3)CC1)c1ccc(-c2ccc(C(F)(F)F)cc2)cc1`, for which the inhibition in assay [1] worked out at 1.51%; in assay [2], 1.48%; in assay [3] it was 0.42%.
`O=C(NCCN1CCC(c2ncc(-c3ccccc3)o2)CC1)c1ccc(NC(=O)c2ccc(Cl)cc2)cc1`: the inhibition in assay [1] amounted to 0.84%; in assay [2] it was 2.19%; in assay [3], 1.19%.
In the case of `Cc1cccc(Nc2nccc(NCC(O)c3cccc(C(F)(F)F)c3)n2)c1` (stereo not given), the figures for the inhibition in assay [1], in assay [2] and in assay [3] were 7.67%, 7.59% and 2.59%, respectively.
`COc1cc(F)c2ncc(Cl)c(CCN3CCC(NCc4ccc5c(c4)OCCO5)CC3)c2c1`: the inhibition in assay [1] was determined as 41.6%; in assay [2], 54.6%; in assay [3], 68.8%.
The corresponding values for `COc1cc2nc(NCCC(C)C)n3nc(-c4ccccc4)nc3c2cc1OC` are -1.19%, -0.07% and -1.51%.
Take `NC(=O)c1cccc(Nc2nccc(Nc3ccc(Oc4ccc5ccccc5c4)cc3)n2)c1`: the inhibition in assay [1] stood at 5.67%; in assay [2], 4.45%; in assay [3], 0.97%.
In the case of `Cc1cc(C(=O)N(Cc2ccc(-c3ccc(CNCCc4ccc(S(C)(=O)=O)cc4)cn3)cc2)C(C)CN(C)C)ccc1[N+](=O)[O-]` (stereo not given), the inhibition is 7.26% in assay [1], 5.46% in assay [2] and 6.55% in assay [3].
Take `COc1cc(NC(=O)N2CCc3cc(OC)c(OCCN4CCCCC4)cc32)cc(C(F)(F)F)c1`: the inhibition turned out to be 12.9% in assay [1], 12.7% in assay [2] and 9.77% in assay [3].
With `CC(=O)Nc1cccc(Nc2c3ccccc3nc3ccccc23)c1`, the inhibition in assay [1] amounted to 1.69%; in assay [2], 3.82%; in assay [3], 0.54%.
The corresponding values for `O=C(c1cccs1)N(Cc1cccc(-c2ccc(CNCCc3ccccc3)cc2)c1)C1CCN(Cc2ccccc2)CC1` are 9.9%, 7.55% and 9.34%.
The corresponding values for `CCN1CCCC(Nc2ccnc3cc4ccccc4cc23)C1` (stereo not given) are 4.12%, 4.34% and 4.81%.
Take `Oc1c(Cl)cc(Nc2nccc(Nc3ccc(Oc4ccccc4)cc3)n2)cc1Cl`: the figures for the inhibition in assay [1], in assay [2] and in assay [3] were 4.19%, 4.44% and 1.16%, respectively.
Take `N=C(N)Nc1cccc(NC(=O)Nc2cccc(NC(=N)N)c2)c1`: the inhibition turned out to be 6.92% in assay [1], 4.83% in assay [2] and 3.86% in assay [3].
`Cc1ccc(Nc2nc3cc(Nc4ccnc(Nc5ccc(CS(C)(=O)=O)cc5)n4)ccc3o2)cc1`: the inhibition in assay [1] is 9.35%; in assay [2], 9.37%; in assay [3], 5.97%.
For the compound `CCOC(=O)C(CO)NC(=O)c1ccc([N+](=O)[O-])o1` (stereo not given), the inhibition in assay [1] came to 2.12%; in assay [2] it was 2.06%; in assay [3] it was 5.24%.
`CC1(C)C(N(O)C(=O)Nc2ccc(Cl)c(Cl)c2)N(c2ccc(Cl)c(Cl)c2)C(=O)N1CCc1ccccc1` (stereo not given): the inhibition in assay [1] was -0.14%; in assay [2] it was 0.2%; in assay [3] it was 0%.
Consider `CC(=O)Nc1ccc(NC(=O)c2cc(-c3ccc(C)cc3O)n[nH]2)cc1`, for which the inhibition in assay [1] was -0.23%; in assay [2], 7.7%; in assay [3], 0.4%.
